Our source for the PBM binding z-score values is the supplement of paper PMC6555819.

The subject of the assay is VDR:RXRa (NR concentration 270 nM, RXRa partner concentration 90 nM). The assay can be described thus: PBM binding z-score (relative to random genomic background probes); higher = stronger binding; sequences stand for … in GC…GCGATTGACAGCGTAGAATGAAGG
The procedure:
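Protein-binding microarray (Agilent 4x180K custom design, double-stranded 60-nt probes: 5' GC cap, 34-nt variable region, 24-nt constant primer region; full probe sequence given). Purified or IVT nuclear receptor:RXRα heterodimers (3:1 NR:RXRα, mostly 270:90 nM) or homodimers were incubated for 1 h in PBS with 2% milk and no ligand, then detected with Alexa488 antibodies. Fluorescence from o1-orientation probes (~5 replicates averaged) was converted to z-scores against 500 random hg19 background probes. Variable regions are seed direct-repeat (DR0–DR5) sites, all their single-nucleotide variants and half-site ablations.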
GCTATTAGTTAAAAGGGCAACCGAATGATTCTCG: the PBM binding z-score was 0.193.

For the sequence AGAAAGAGGGCACGCTGAGTTGATAGCAGAGTAG, the PBM binding z-score was found to be 2.39.

ATCTCTAGGTAACAAGTTCAGCGAAAGAGAGGAC yielded a PBM binding z-score of 2.45.

Take CCTTGGAGGACAACAGGAGGTCAGAGCTGCCAGA: the PBM binding z-score amounted to 1.99.

Consider ATGGAAAGGTCGACGAGGTGAGTATACACCGTTT, for which the PBM binding z-score was 5.25.

ATCTATAGGTAACCAAGTTCAGTGAATGCCGAAC returned a PBM binding z-score of 5.03.

Regarding AGAACGAGGGCAATGTGTTGATAGCACGGGTGGC, the PBM binding z-score turned out to be 0.824.

Turning to GCTATTAGTTGAAAGGGCAACCTAATGATTCTCG, the PBM binding z-score turned out to be 0.478.

Regarding GCTATTAGTTTAAAGGGCAACCGAATGATTCTCG, the PBM binding z-score turned out to be 0.65.

CCTTACGGGTGACGAGGTTATAGCACGACGAGCG came in with a PBM binding z-score of 0.935.

For the sequence CCTATTGGGCCAAGGTCATTGATCAGTCAAAGCA, the PBM binding z-score was 3.29.

Regarding CAAACTAGGTCAAGAGGTGAAAGTCCGCTTCCCG, the PBM binding z-score stood at 2.93.

CAAACTAGGTCAAAGTTCAAAGTCGAGCCAACCA came in with a PBM binding z-score of 6.12.

The sequence CTCGAAAGGTCGTGCTCAGCTGAGTATACCAAAC showed a PBM binding z-score of 3.17.

In turn, CGAACGAGGTCAAGGACAGTGAATCTCCGCACGC showed a PBM binding z-score of 5.09.

For TCTTGTAGGTCAACAGGAGGTTAAGAAAGATCGA, the PBM binding z-score worked out at 3.79.

As to ACTAGCAGGCCAAGGGTCACTCGAGATTAGTCCG, the PBM binding z-score was 2.56.

Take ATCGAAAGGTCGTGAGGTGAGTAAACAGAAAGGC: the PBM binding z-score was 3.3.

In turn, TTACCAAGGTGAAGTTCGTTGATCCCTCTGTAGA returned a PBM binding z-score of 1.49.

ATATGTAGGTTATCGGGTCATTCAGTTTGCGCAT: the PBM binding z-score turned out to be 5.

As to TAGCCTAGGTCAGATCGGGCCAGCATACGCTATA, the PBM binding z-score amounted to 0.584.

In turn, GCGACTCGGGCAAAGCAGGTTACCATAAGGTTGG came in with a PBM binding z-score of -0.491.

As to CTACCAAGGTGAACAAGGTAGTTGATTACTATTC, the PBM binding z-score came out at 1.45.

In turn, CGTCAAAGTTCAACTAAGGTAACGTACAGCACGC gave a PBM binding z-score of 4.64.

In the case of TCTTGTAGATCAACGGGAGGTTAAGAAAGATCGA, the PBM binding z-score was found to be 0.477.

In turn, AGAATGAGGTTATACGTAGATCAGGAAAGAAAGT displayed a PBM binding z-score of 1.51.

The sequence CGTCCAAAGTCAGAGAGGTCAGTGAATGCCGAGT returned a PBM binding z-score of 4.38.

On to GGAACGAGGGGATTCGAGTTGATAGCATGGCGAT, for which the PBM binding z-score is 0.173.

With TCTAATTGGTCAAAGGTCACACACTCGAAATGCG, the PBM binding z-score is 5.62.

In turn, CATCCAGGGTCAGCTAGGCCAGAGTAGGGACGGC came in with a PBM binding z-score of 3.97.

Regarding ATCTCTAGGTAAAAGATCAGTGAATCCCGAGGAT, the PBM binding z-score is -0.291.

TCTATTAGTTGAAGGGCAACTGACGAGTCCGTTT gave a PBM binding z-score of 0.937.

CATAGAGGGTCAGCTAGGCCAGAGTAGGGACGGC came in with a PBM binding z-score of 2.69.

Take CGTCCAAAGTCATAGGAGGTCAGTGAAGACAGAT: the PBM binding z-score was 3.12.

With CCGACTGGGGCAGACAGGTTACCATACCATCCGG, the PBM binding z-score is -0.343.

CAAACTATGTCACGAAAGGTCAAAGTCGAATGAC registered a PBM binding z-score of 5.07.

In turn, ATCGAAAGGTCGTGAGGTGAGAATACAGAAAGGC came in with a PBM binding z-score of 3.48.

Take TCTCGGAGGACACGCAGGTCAGAGCTTTCCAGAG: the PBM binding z-score came to 1.58.

Sequence CGTCCAAGGTCAGAGCGGTCAGTGAATGCCGAGT came in with a PBM binding z-score of 5.45.

In turn, ATACCAAGGTGATCGTCAGGTCGTTGATACTAAC registered a PBM binding z-score of 1.36.
